Laboratory results reported in PubChem BioAssay (NCI).
The panel holds about 83,000 compounds, 20% with a hit somewhere; the sample as a whole holds those more often.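 Compound tested at a single concentration for 48 hours in 96-well plates; a percent growth value below 10 was scored as active.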 Active and inactive are the calls of the source.

System: LOX IMVI melanoma
Assay: NCI-60 one-dose screen, 48 h (100 = growth as untreated, 0 = no growth, -100 = all killed)
Conditions: 10 µM

| SMILES | growth |
| --- | --- |
| O=S(=O)(Nc1ncccn1)c1ccc(-n2c(-c3ccc(Br)cc3)nc(-c3ccccc3)c2-c2ccccc2)cc1 | 32.2% (inactive) |
| Clc1cccc(N/N=C/c2c[nH]c3ccccc23)n1 | 17.9% (inactive) |
| COc1ccc2c(c1)N=C(C(=O)O)/C2=C/c1sc(Nc2ccc(O)cc2)nc1O | 49.2% (inactive) |
| CCCCCc1ccc(S(=O)(=O)N(C(C)=O)c2cc(-c3csc(N(C)C(C)=O)n3)ccc2N2CCN(C)CC2)cc1 | -99.8% (active) |

System: SK-MEL-28 melanoma
Assay: as above
Conditions: 10 µM

| SMILES | growth |
| --- | --- |
| Cc1ccc(/C=C/C(=O)c2ccc(NC(=O)CSc3nnc(-c4c[nH]c5ccccc45)n3-c3ccccc3)cc2)cc1 | 99.1% (inactive) |
| O=C(Nc1nc2ccc([N+](=O)[O-])cc2s1)Nc1cc(Cl)ccc1I | -52.7% (active) |
| Cc1ccc(C(=O)CSc2nnc(-c3c[nH]c4ccccc34)n2-c2ccccc2)cc1 | 49% (inactive) |
| COc1ccc2[nH]c(O)c(N=NC(=O)c3cc(-c4ccc(C)cc4)nc4ccccc34)c2c1 | 97.5% (inactive) |
| Cn1cc(/C=N/Nc2cccc(Cl)n2)c2ccccc21 | 104% (inactive) |
| N#Cc1ccc(-c2nn(-c3ccc(C(=O)O)cc3)cc2CNc2ccc(Cl)cc2)cc1 | 77.6% (inactive) |
| O=c1[nH]c2ccccc2cc1CSc1ccc(Nc2nccc(-c3ccc4ccccc4c3)n2)cc1 | 65.7% (inactive) |
| OCCCNc1oc(-c2ccccc2)nc1[P+](c1ccccc1)(c1ccccc1)c1ccccc1 | 7.68% (active) |
| COc1ccc(C(=O)/C=C/c2cc(C(F)(F)F)cc(C(F)(F)F)c2)cc1S(N)(=O)=O | -98.2% (active) |
| CS(=O)(=O)Nc1ccc(-c2ccc3c(c2)ncn3-c2ccc(NC(=O)Nc3ccc(Cl)c(C(F)(F)F)c3)cc2)cc1 | -78.1% (active) |
| O=c1nc(-c2ccccc2)cc(-c2cc3ccccc3nc2Cl)[nH]1 | 71.5% (inactive) |
| COc1cccc(/C=C2\N=C(C)N(CCc3ccc(S(N)(=O)=O)cc3)C2=O)c1 | 105% (inactive) |
| O=S(=O)(Nc1ncccn1)c1ccc(-n2c(-c3ccccc3)nc(-c3ccccc3)c2-c2ccccc2)cc1 | 105% (inactive) |
| Cc1ccc(-c2nc(Nc3ccc(S(N)(=O)=O)cc3)c3ccccc3n2)cc1 | 75.8% (inactive) |
| COc1ccc(C(C)=C(c2ccc(OCCCN(C)C)cc2)c2ccc(OCCCN(C)C)cc2)cc1 | -97.9% (active) |
| COC[C@@H](CC(C)C)N=C1NC(=O)/C(=C/c2ccc3ncsc3c2)N1 | 0.97% (active) |
| Cc1ccc(-c2nc3ccc(C(=O)N=Nc4c(O)[nH]c5ccc(Cl)cc45)cc3[nH]2)cc1 | -1.61% (active) |
| COc1cccc(/C=N/NC(=O)c2ccc3nc(-c4ccc(Cl)cc4)[nH]c3c2)c1O | -98.3% (active) |
| N#Cc1ccc(-c2nn(-c3ccc(C(=O)O)cc3)cc2CNc2ccc(Oc3ccccc3)cc2)cc1 | 21.3% (inactive) |

| SMILES | growth |
| --- | --- |
| CC(=O)c1ccc(Nc2nc(SCCC(C)C)nc(-c3ccc(F)cc3)c2C#N)cc1 | 83.5% (inactive) |
| Cc1cc(C)nc(NS(=O)(=O)c2ccc(N/C(N)=N/c3nccc(-c4ccccc4)n3)cc2)n1 | 74.5% (inactive) |
| COc1cccc(-c2ccnc(/N=C(\N)Nc3ccc(S(=O)(=O)Nc4nc(C)cc(C)n4)cc3)n2)c1 | 112% (inactive) |
| CC(=O)C1=C(C)NC(SCC(=O)Nc2ccc(S(=O)(=O)Nc3cc(C)on3)cc2)=NC1c1ccccc1 (stereo unspecified) | 110% (inactive) |
| COc1cccc2nc(Nc3ccc(F)c(NC(=O)c4ccc(CN5CCN(C)CC5)c(C(F)(F)F)c4)c3)ccc12 | -84% (active) |
| CNCc1cccc2c1OCCCCCC[C@@](C)(O)CC1(CC1)S(=O)(=O)c1ccc(cc1)-c1cnc(N)c(n1)C(=O)N2 | -93.6% (active) |
| CN(C)c1ccc(/C=C/c2nc3ccccc3c(=O)n2CC(=O)Nc2ccccc2)cc1 | 35.6% (inactive) |
| O=C1CCC(N2Cc3c(C#CCCCNC(=O)c4ccc(NC(=O)[C@@H]5NC6(CCCCC6)[C@@]6(C(=O)Nc7cc(Cl)ccc76)[C@H]5c5cccc(Cl)c5F)cc4)cccc3C2=O)C(=O)N1 (stereo partly specified) | 62.2% (inactive) |
| O=C(N/N=C/c1ccc(-c2cccc([N+](=O)[O-])c2)o1)c1[nH]c2ccc(Br)cc2c1-c1ccccc1 | 57.7% (inactive) |
| O=C(c1ccc(Cl)cc1)C1[C@H](c2ccccc2Br)[C@@H](c2ccccc2)NC12C(=O)Nc1ccc(Br)cc12 (stereo partly specified) | 43.8% (inactive) |
| O=C(c1ccc(Cl)cc1)C1[C@H](c2ccccc2Br)[C@@H](c2ccccc2)NC12C(=O)Nc1ccccc12 (stereo partly specified) | 44.8% (inactive) |
| O=C(Nc1cc(Cl)cc(Cl)c1)Nc1cc(Cl)cc(Cl)c1 | -12.1% (active) |
| CC(C)C1=C[C@@]23CC[C@@H]4[C@](C)(CCC[C@]4(C)C(=O)NCc4ccccc4)[C@H]2C[C@@H]1[C@H]1C(=O)CCC(=O)[C@H]13 | 68.6% (inactive) |
| COc1ccc(Nc2nc(N)n(Cc3cccc(Br)c3)n2)cc1 | 5.84% (active) |
| O=S(=O)(Nc1ncccn1)c1ccc(-n2c(-c3ccc(Br)cc3)nc(-c3ccccc3)c2-c2ccccc2)cc1 | 29.3% (inactive) |
| Clc1cccc(N/N=C/c2c[nH]c3ccccc23)n1 | 79.8% (inactive) |
| COc1ccc2c(c1)N=C(C(=O)O)/C2=C/c1sc(Nc2ccc(O)cc2)nc1O | 80.5% (inactive) |
| CCCCCc1ccc(S(=O)(=O)N(C(C)=O)c2cc(-c3csc(N(C)C(C)=O)n3)ccc2N2CCN(C)CC2)cc1 | -94.3% (active) |
